Assay outcomes: PubChem BioAssay, The Scripps Research Institute Molecular Screening Center
hgDAF12 agonist = agonists of H. glycines DAF-12 nuclear receptor | HEK293 GAL4-hgDAF12 UAS-luciferase reporter, agonist luminescence; normalized to butyrate control | AID 687014 | activation, % at 6.8 µM | 1.8% of 370,000 active;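 active = activation above a cutoff set at the mean of all screened compounds plus 3 SD, cut at about 10% in these data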;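 also: 0% = DMSO wells and 100% = sodium butyrate wells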
DAX1 inh-1 = NR0B1 (DAX1) inhibition; 0.99% of 340,000 active; inhibition, % at 6.75 µM; HEK293 Gal4-DAX1 luciferase reporter, luminescence; AID 504766;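 active = inhibition above the mean over all tested compounds plus 3 SD, cut at about 4.2% in these data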;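 also: 0% = DAX1-transfected cells with DMSO and 100% = empty-vector control cells with DMSO; inhibition shows as a rise in luminescence from relieved DAX1 repression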
Target sequence (P51843 207-470 limits assumed): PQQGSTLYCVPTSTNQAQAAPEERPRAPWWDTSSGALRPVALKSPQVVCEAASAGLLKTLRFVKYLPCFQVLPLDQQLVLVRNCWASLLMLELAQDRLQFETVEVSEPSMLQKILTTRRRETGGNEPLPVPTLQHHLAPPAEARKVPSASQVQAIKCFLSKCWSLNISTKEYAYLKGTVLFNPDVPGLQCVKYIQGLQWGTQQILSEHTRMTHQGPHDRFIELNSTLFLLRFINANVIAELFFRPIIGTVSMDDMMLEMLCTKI
hcDAF12 agonist = activators of H. contortus DAF-12 nuclear receptor. HEK293 hcDAF-12 lit1-tk-luc reporter, luminescence; 0% DMSO, 100% Δ7-dafachronic acid. activation, % at 6.8 µM. 1.4% of 370,000 active. AID 652067;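 active = activation above the mean of all tested compounds plus 3 SD, cut at about 5.5% in these data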;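 also: 100% = response to 3 µM Δ7-dafachronic acid high control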
DAX1 inh-2 = inhibitors of DAX1 repression of SF-1 activated StAR promoter | HEK293T StAR-luciferase reporter, SF-1/DAX-1 repression relief | 1.1% of 370,000 active | inhibition, % at 6.8 µM | AID 652010;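 active = inhibition above the mean over all tested compounds plus 3 SD, cut at about 3.6% in these data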;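 also: 0% = DAX-1 cells with DMSO and 100% = cells lacking DAX-1 with DMSO; higher inhibition means more luminescence from relief of DAX-1 repression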
ssDAF12 agonist = activates DAF-12 receptor from parasite S. stercoralis; HEK293 ssDAF-12/GRIP1 lit1-tk-luc reporter, luminescence; % of 3 µM dafachronic acid response; activation, % at 6.8 µM; 1% of 370,000 active; AID 652126;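 active = activation above the mean over all tested compounds plus 3 SD, cut at about 0.9% in these data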;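 also: 0% = DMSO-only wells and 100% = 3 µM delta7-dafachronic acid wells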
DAX1 conf = confirmation of human DAX1 (NR0B1) inhibitors. inhibition, % at 6.8 µM. 87% of 2,400 active. HEK293T StAR-promoter luciferase reporter, SF-1/DAX-1 repression. shares compounds with DAX1 inh-2;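 active = inhibition above the average of every tested compound plus 3 SD, cut at about 3.8% in these data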;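 also: 0% = DAX-1 cells with DMSO and 100% = no DAX-1 control cells with DMSO; active compounds raise luminescence by relieving repression of the StAR reporter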
SF1 mutant ctr = counter-screen for DAX1 inhibitors: nonselective inhibitors with SF-1 AF2 mutant; shares compounds with DAX1 inh-2; HEK293 StAR-luciferase, luminescence; 78% of 2,400 active; AID 652136; inhibition, % at 6.8 µM;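 active = inhibition above the mean of all tested compounds plus 3 SD, cut at about 3% in these data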;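 also: 0% = DAX-1 transfected cells with DMSO and 100% = cells without DAX-1 with DMSO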
Starred values were filed as active, the others as inactive; · = no result given. Sampled rows, rich in hits. Any-hit rate of the full collection: about 4.1%.

SMILES	hgDAF12 agonist	DAX1 inh-1	hcDAF12 agonist	DAX1 inh-2	ssDAF12 agonist	DAX1 conf	SF1 mutant ctr
Cc1cc(NC(=O)c2nn(C)c(C)c2Br)no1	2	0	3	4.6*	0	4.6*	5.2*
CC1CCN(c2ccc(-c3cccc(NC(=O)c4ccco4)c3)nn2)CC1	10	-1	3	8.0*	0	11*	3.4*
Cc1nc2ccc(NC(=O)c3cccs3)cc2s1	8	0	3	7.4*	0	9.3*	4.7*
COC(=O)C1CN(C(=O)OC(C)(C)C)C2=C1C(=O)CC(C)(C(=O)OC(C)(C)C)C2 (stereo unspecified)	-1	·	-2	0	-1	·	·
c1ccc(-c2cccc3[nH]cc(-c4ccccc4)c23)cc1	-1	·	-1	0	-1	·	·
Fc1ccccc1-c1n[nH]c(=S)n1N=Cc1ccc(-c2ccccc2)cc1	-2	·	0	2	0	·	·
COc1ccc(C(=O)Nc2nc3ccc(S(C)(=O)=O)cc3s2)cc1OC	-2	1	-2	-1	-2	·	·
CCOC(=O)c1c(C)[nH]c(N=Nc2cccc(C)c2)c1C	10	2	2	4.6*	1	8.8*	3.9*
CCOC(=O)[C@]12CCCC=C1N(Cc1ccco1)C(=O)[C@H](CC(=O)NCc1ccccc1)C2	3	·	1	4.7*	-1	1	3
CC(=O)N(C)c1ccc(C=C2C=Cc3ccccc32)cc1	6	0	6.2*	4.9*	0	3	-2
COc1cccc(OCc2cc(C(=O)N(C)Cc3nccn3C)no2)c1	8	1	0	5.4*	0	6.8*	4.6*
O=C1c2ccccc2C2=Nc3ccccc3SC(c3cccc(F)c3)C12 (stereo unspecified)	-3	0	-1	0	-1	·	·
Cn1c(N)c(C(=O)Nc2ccccc2)c(=O)[nH]c1=O	-1	·	-2	1	-1	·	·
Cc1cccnc1NC(=O)COc1ccc2c(c1)CCC2	9	0	1	6.1*	1.0*	4.7*	2
COC(=O)[C@@]12C[C@@H](CC(=O)NCc3ccc(C)o3)C(=O)N(CCc3ccc(OC)c(OC)c3)C1=CCC(C)(C)C2	0	·	0	5.8*	-1	2	1
O=C(Nn1cnc2ccccc2c1=O)c1ccccc1Cl	2	2	0	1	-1	·	·
O=C(NNC(=S)Nc1ccccc1Cl)c1ccccc1Br	11*	1	4	15*	0	12*	6.1*
O=C(N/N=C/c1cc(Br)c(O)c(Br)c1)c1cc2c(ccc3ccccc32)o1	4	-1	-1	5.2*	0	3	1
Cc1cc(C(=O)COC(=O)c2ccco2)c(C)n1Cc1ccco1	-8	2	-3	-1	-3	·	·
O=C(COc1ccccc1)Nc1cccc(-c2ccc(N3CCOCC3)nn2)c1	13*	0	3	7.9*	0	5.3*	2
CN1C2=N[C@@H](c3ccc4c(c3)OCO4)CC(=O)N2/C(=C\c2ccccc2)[C@H]1c1ccccc1	5	·	-4	·	-1	·	·
COc1ccc(S[C@]2(C(=O)N3CCN(C(C)=O)CC3)CC(=O)N(C(=O)/C=C/c3ccccc3)[C@@H]2c2ccc(OC)cc2)cc1	-2	·	-3	-3	-1	·	·
COC(=O)[C@]12C[C@H](CC(=O)N3CCC(c4ccccc4)CC3)C(=O)N(Cc3cccc4ccccc34)C1=C[C@H](C(C)(C)C)O[C@@H]2C	3	·	-2	-1	-2	·	·
CCc1ccc2oc(C(=O)Nc3nonc3C)c(C)c2c1	11*	1	4	12*	0	7.8*	3.6*
COc1cc(O)c(C(C)=O)c(OC)c1	-1	0	0	0	-2	·	·
SMILES	hgDAF12 agonist	DAX1 inh-1	hcDAF12 agonist	DAX1 inh-2	ssDAF12 agonist	DAX1 conf	SF1 mutant ctr
COc1ccc2nc3sc(C(=O)N4CCN(C)CC4)cc3cc2c1	1	1	0	1	-1	·	·
CC(C)c1ccc(C2NC(=O)c3ccccc3O2)cc1 (stereo unspecified)	5	1	2	1	-1	·	·
COc1ccc(CN2C(=O)N3Cc4ccccc4C3CS2(=O)=O)cc1 (stereo unspecified)	-2	·	-1	1	-2	·	·
COc1ccc2nc(N(CCN(C)C)C(=O)c3ccc4ccccc4c3)sc2c1	1	0	2	0	-1	·	·
O=C(CN1CCN(c2ccccc2)CC1)Nc1ccccc1C(=O)NCCc1ccccc1	7	3	5.8*	4.7*	1	6.7*	4.8*
C[C@H]1[C@@H](OC(=O)NCc2ccco2)CC[C@@]23CCCN2C(=O)CCC[C@@H]13	4	·	0	·	-1	·	·
CC(C)[C@H](NC(=O)OC(C)(C)C)c1cc(C(=O)N2CCOCC2)c(N)s1	6	·	0	6.0*	-1	0	-2
C=C(C)CNC(=O)CCc1nnc(C2(c3ccc(Cl)cc3)CCC2)o1	8	0	-1	1	1	·	·
O=S(=O)(Nc1cccc(-c2ccc(N3CCCCCC3)nn2)c1)c1ccccc1F	4	1	4	5.8*	-1	6.1*	2
CCN(N=O)c1ccc(C=C2C=Cc3ccccc32)cc1	19*	3	5.8*	6.6*	0	9.3*	5.7*
CC(C)(C)Cc1nnc(NC(=O)c2ccc3c(c2)OCO3)s1	5	-1	-1	1	-1	·	·
CCc1ccc(C2=NN(C(=O)OC)C(O)(C(F)(F)F)C2)cc1 (stereo unspecified)	9	-2	6.0*	6.6*	1.0*	12*	5.4*
O=S(=O)(Cc1cc(-c2ccccc2)no1)c1ccccc1	10	-1	0	3	-1	·	·
CCN(CC)C(=O)CC[C@H]1CC[C@]2(CCCN(S(=O)(=O)C3CCCCC3)C2)O1	1	·	-2	-1	-1	·	·
CN1C(=O)CSc2ccc(NC(=O)N3CCc4ccccc43)cc21	9	2	3	5.9*	0	6.3*	2
N#Cc1[nH]nc2nc[nH]c(=O)c12	-3	·	0	1	-2	·	·
CCCc1ccc2oc(C(=O)NCc3nnc(C)o3)c(C)c2c1	12*	1	6.2*	5.1*	0	7.3*	5.1*
Cc1ccc(NC(=O)NCCN2C(=O)C3C4C=CC(C4)C3C2=O)cc1 (stereo unspecified)	10	5.8*	6.5*	5.1*	-1	13*	6.1*
O=C(NCCc1ccccc1F)c1cc2ccccn2n1	13*	·	4	5.0*	1	16*	5.2*
